From PubChem BioAssay (EPA / NIEHS)
“And” between values parts separate entries of the source, which are not always exact repeats. Equal entries are not always repeated. Inconclusive results are not listed. Some compounds were tested as several samples or in several runs, with calls that do not always agree. The source made the active and inactive calls. How the source made its calls, unless noted: active means hit-call score of the fitted dose curve at least 0.9, where 1 is the maximum; inconclusive means response in the unintended direction; inactive means score below 0.9.

How the values were obtained:
[1] = read-out: UDP glucuronosyltransferase (UGT1A1), UGT1A1 (gene 54658); assay: LTEA_HepaRG_UGT1A1: Life Technologies and Expression Analysis (LTEA) Assay for UDP glucuronosyltransferase (UGT1A1) using HepaRG (AID 2283538; active means hit-call score of the fitted dose curve at least 0.9, where 1 is the maximum; inactive means score below 0.9); settings: mRNA level, 48 h; actives raise or lower the signal
Method in brief: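 mRNA induction or loss of UGT1A1, by TaqMan qRT-PCR, in duplicate HepaRG wells after 48 h exposure to half-log dilutions topping at 100 uM; DMSO (0.5%) served as baseline.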

[2] = read-out: UDP glucuronosyltransferase (UGT1A6), UGT1A6 (gene 54578); assay: LTEA_HepaRG_UGT1A6: Life Technologies and Expression Analysis (LTEA) Assay for UDP glucuronosyltransferase (UGT1A6) using HepaRG (AID 2283539; active means hit-call score of the fitted dose curve at least 0.9, where 1 is the maximum; inactive means score below 0.9); settings: mRNA level, 48 h; actives raise or lower the signal
Method in brief: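 Human HepaRG cells were dosed for 48 h in serum-free induction medium with 0.5% DMSO vehicle, eight-point half-log series from 100 uM, in duplicate. UGT1A6 mRNA was measured by qRT-PCR, normalized to ACTB, GAPDH, POLR2A, and fitted bidirectionally against DMSO.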

[3] = read-out: X-box binding protein 1 (XBP1), XBP1 (gene 7494); assay: LTEA_HepaRG_XBP1: Life Technologies and Expression Analysis (LTEA) Assay for X-box binding protein 1 (XBP1) using HepaRG (AID 2283540; active means hit-call score of the fitted dose curve at least 0.9, where 1 is the maximum; inactive means score below 0.9); settings: mRNA level, 48 h; actives raise or lower the signal
Method in brief: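 Differentiated human HepaRG cells in serum-free induction medium were exposed in duplicate for 48 h to eight half-log concentrations up to 100 uM in 0.5% DMSO. XBP1 mRNA was quantified by qRT-PCR, normalised to ACTB, GAPDH and POLR2A, with bidirectional fitting against DMSO.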

[4] = LTEA_HepaRG_LDH_cytotoxicity: Cytotoxicity Assessment in the Life Technologies and Expression Analysis (LTEA) Assay (AID 2283563);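 on AC50: LDH activity released into spent culture medium as a marker of cell death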
Method in brief: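 Differentiated human HepaRG cells, plated 48 h beforehand, were switched to serum-free induction medium and exposed for 48 h to eight half-log concentrations (top 100 uM) in 0.5% DMSO. LDH was measured in spent medium; activity was fitted relative to DMSO vehicle.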

[5] = ATG_XTT_Cytotoxicity: Cytotoxicity Assessment in the Attagene TRANS-FACTORIAL HepG2 Assay (AID 2283584);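 on AC50: cells exposed to compound for 24 h before reading; active means loss of viability signal versus DMSO baseline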
Method in brief: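 HepG2 human liver cells, transiently transfected with multiple GAL4-UAS reporter units, were dosed and read at 24 h by XTT as cell number. Loss of signal was fitted relative to DMSO negative control baseline.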

[6] = TOX21_p53_BLA_p2_viability: Viability Assessment in the Tox21 HCT-116 p53 Agonism Beta-lactamase Assay, Phase 2 (AID 2283591);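 further: compound exposure lasted 16 h at 37 °C; actives lower the ATP signal meaning cytotoxicity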
Method in brief: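 HCT116 p53-bla cells, 4000/well, dosed after 5 h plating (217-fold dilution of DMSO stocks) and incubated 16 h at 37C. Viability taken as cellular ATP by CellTiter-Glo luminescence after 30 min RT; signal loss marks cytotoxicity.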

[7] = molecular target: Cellular tumor antigen p53 (Homo sapiens) (UniProt P04637); assay: TOX21_p53_BLA_p2_ratio: Tox21 HCT-116 p53 Agonism Beta-lactamase Assay, Ratio, Phase 2 (AID 2283592)
Method in brief: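 Ratio endpoint: beta-lactamase cleavage of CCF4-AM, blue (460 nm) over green (530 nm). HCT116 reporter line; 16 h treatment, 37C; substrate 2 h RT.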

[8] = TOX21_p53_BLA_p3_viability: Viability Assessment in the Tox21 HCT-116 p53 Agonism Beta-lactamase Assay, Phase 3 (AID 2283593);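 further: cells exposed to compound for 16 h before reading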
Method in brief: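 HCT116 cells, 4000/well, dosed 5 h after plating by pin transfer (217-fold dilution from DMSO stock) and incubated 16 h at 37C, 5% CO2. Viability read as ATP luminescence with CellTiter-Glo after 30 min at room temperature.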

[9] = TOX21_p53_BLA_p4_viability: Viability Assessment in the Tox21 HCT-116 p53 Agonism Beta-lactamase Assay, Phase 4 (AID 2283597);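 further: hits lower the luminescence signal meaning cytotoxicity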
Method in brief: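 Cytotoxicity was inferred from loss of CellTiter-Glo luminescence. HCT116 cells had been dosed with compounds after 5 h plating, incubated 16 h at 37C and 5% CO2, and exposed to the CCF4-AM substrate for 2 h.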

[10] = molecular target: Cellular tumor antigen p53 (Homo sapiens) (UniProt P04637); assay: TOX21_p53_BLA_p3_ratio: Tox21 HCT-116 p53 Agonism Beta-lactamase Assay, Ratio, Phase 3 (AID 2283596)
Method in brief: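 Cells were seeded at 4000/well, rested 5 h at 37C, then dosed with DMSO compound solutions (217-fold dilution) for 16 h. CCF4-AM substrate was loaded for 2 h at room temperature, and the 460/530 nm emission ratio was fitted for gain of signal versus DMSO.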

Measured: AC50

Chain of Cellular tumor antigen p53 (Homo sapiens) (P04637 whole entry, looked up): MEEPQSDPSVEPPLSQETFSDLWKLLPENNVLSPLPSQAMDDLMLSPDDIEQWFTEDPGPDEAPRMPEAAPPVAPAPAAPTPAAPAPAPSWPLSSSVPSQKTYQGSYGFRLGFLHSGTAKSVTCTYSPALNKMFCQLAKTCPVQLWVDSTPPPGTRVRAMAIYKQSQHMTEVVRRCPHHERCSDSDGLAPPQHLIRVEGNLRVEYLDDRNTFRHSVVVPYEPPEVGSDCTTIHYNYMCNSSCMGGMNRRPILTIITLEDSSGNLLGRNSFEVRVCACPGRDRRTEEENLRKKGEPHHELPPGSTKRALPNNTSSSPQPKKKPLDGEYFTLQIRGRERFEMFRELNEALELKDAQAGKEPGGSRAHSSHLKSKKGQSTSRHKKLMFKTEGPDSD

CCc1ccc(CCOc2ccc(CC3SC(=O)NC3=O)cc2)nc1 (centres undefined)
active: [1] 12.2 µM
not listed: [10]
inactive: all other assays above

CCCCCCCCCCCCc1ccccc1S(=O)(=O)O
active: [1] 12 µM | [4] 77.7 µM | [5] 156 µM
inactive: [2] | [3]

O=C(OCCOCCOC(=O)c1ccccc1)c1ccccc1
not listed: [6] | [8] | [10]
inactive: all other assays above

c1ccc2c(c1)Cc1ccccc1-2
not listed: [5] | [10]
inactive: all other assays above

Cc1cc(CCN2CCN(c3nsc4ccccc34)CC2)cc2c1NC(=O)CC2(C)C
active: [1] 91.6 µM | [2] 79.5 µM | [4] 76.8 µM | [6] 60.5 µM | [7] 71.6 µM | [8] 19.9 µM | [9] 74.3 µM
inactive: [3]

N#C[C@@H]1CC(F)(F)CN1C(=O)CNC1CC2CCC(C1)N2c1ncccn1 (some centres undefined)
not listed: [5] | [7] | [10]
inactive: all other assays above

COCC(C)O (centres undefined)
not listed: [6] | [8] | [10]
inactive: all other assays above

CC(=O)NC1(c2cccc(F)c2)CCN(CC[C@@]2(c3ccc(Cl)c(Cl)c3)CN(c3ccccc3)C(=O)CO2)CC1
active: [1] 41.5 µM | [6] 57.1 µM | [7] 71.4 µM | [8] 66.9 µM | [10] 71.6 µM | [9] 46.2 µM
inactive: [2] | [3]

CC[C@H](C)[C@@H](C(=O)O)n1sc2ccccc2c1=O
not listed: [5] | [6] | [8]
inactive: all other assays above

CCc1nn(C2CCCCC2)c2cc(C3(C#N)CCC(C(=O)O)CC3)ccc12 (centres undefined)
active: [1] 11.8 µM | [7] 46.3 µM
not listed: [5] | [10]
inactive: all other assays above

Cc1cc(C)c(O)c(C)c1
active: [1] 8.27 µM
not listed: [5] | [6] | [10]
inactive: all other assays above

c1ccc2c(c1)ccc1ccccc12
active: [1] 7.77 µM
not listed: [8] | [10]
inactive: all other assays above

CCCCC(CC)COC(=O)CCCCC(=O)OCC(CC)CCCC (centres undefined)
not listed: [7] | [9]
inactive: all other assays above

CC(O)C(=O)O (centres undefined)
inactive: [5] | [7]

O=C1OC2(c3ccccc31)c1cc(Br)c(O)c(Br)c1Oc1c2cc(Br)c(O)c1Br
inactive: [5] | [6] | [8] | [9]

CCN(CC)CCNc1ccc(CNC=O)c2sc3ccc(OC)cc3c(=O)c12
active: [1] 44 µM | [2] 72 µM | [3] 30.6 µM | [4] 80.1 µM | [7] 10.2 µM
inactive: [6] | [8] | [9]

OC1CCCCC1
not listed: [6] | [8] | [10]
inactive: all other assays above

CC(C)CCCCCCOC(=O)CCCCC(=O)OCCCCCCC(C)C
not listed: [5] | [8] | [10]
inactive: all other assays above

CN1CCN(c2ccccc2/C=C2\SCCN(c3ccc(Cl)c(Cl)c3)C2=O)CC1
active: [1] 50 µM | [4] 69.7 µM | [8] 77.6 µM
not listed: [5] | [10]
inactive: all other assays above

CCC(C)(C)C1CCC(O)CC1 (centres undefined)
not listed: [6] | [9]
inactive: all other assays above

Cc1ccc(S(=O)(=O)O)c(C)c1
inactive: [5] | [7] | [8] | [10] | [9]

C[C@@H]1C[C@H]2[C@@H]3CCC4=CC(=O)C=C[C@]4(C)[C@@]3(F)[C@@H](O)C[C@]2(C)[C@@]1(O)C(=O)COP(=O)(O)O
not listed: [6] | [10]
inactive: all other assays above

CN(C)C=O
not listed: [6] | [10]
inactive: all other assays above

NC(=O)N(O)[C@@H]1C=C[C@H](Oc2cccc(Oc3ccc(F)cc3)c2)C1
active: [1] 75.5 µM | [2] 75.8 µM | [3] 28.2 µM | [4] 73.5 µM | [7] 66.5 µM | [9] 84.2 µM
inactive: [6] | [8]

COc1ccc([N+](=O)[O-])cc1N
active: [1] 50 µM
not listed: [6] | [10]
inactive: all other assays above

CCCCOCCO
not listed: [6] | [8] | [9]
inactive: all other assays above

CCCOc1sc(C(=O)N2CCC(c3cc(CN)ccc3F)CC2)c(C)c1Br
inactive: [1] | [2] | [3] | [4]
active: [6] 43.2 µM | [7] 80.1 µM | [8] 80 µM | [9] 31.7 µM

CCCCCCCCOC(=O)CCCCCCCCC(=O)OCCCCCCCC
not listed: [6] | [8]
inactive: all other assays above

CCCCCCCCCCCCCC[N+](C)(C)C
inactive: [5] | [7] | [8]
active: [5] 36.8 µM | [6] 49.1 µM and 13.3 µM and 33.7 µM | [7] 43.8 µM and 11.3 µM | [8] 37.5 µM | [9] 52.4 µM and 13.2 µM and 35.4 µM

CC(O)CO (centres undefined)
not listed: [4] | [5]
inactive: all other assays above

CC1=C(/C=C/C(C)=C/C=C/C(C)=C/C(=O)O)C(C)(C)CCC1
active: [1] 13 µM | [2] 16.9 µM | [8] 47.8 µM
inactive: [3] | [4] | [5] | [7] | [8]

NC(=O)N1C(=O)C(C(=O)c2cc(Cl)cs2)c2cc(F)c(Cl)cc21 (centres undefined)
active: [1] 38.7 µM | [2] 57 µM | [3] 12.9 µM | [4] 15.8 µM
inactive: [6] | [7] | [8] | [9]

CC(C)(C)c1cc(C(C)(C)C)c(O)c(C(C)(C)C)c1
active: [1] 13.9 µM | [2] 14.5 µM
not listed: [5]
inactive: all other assays above

C=C(C)C(=O)OCCC(F)(F)C(F)(F)C(F)(F)C(F)(F)C(F)(F)C(F)(F)F
not listed: [6]
inactive: all other assays above

CCCCCCC(=O)O
not listed: [6] | [10]
inactive: all other assays above
